Rows were chosen to be rich in hits. Some 9% of all compounds tested hit in one or more screens of this group.
IMPase inh = qHTS Assay for Identifying the Cell-Membrane Permeable IMPase Inhibitors | Inositol monophosphatase 1 (Rattus norvegicus), P97697 | inhibition (IP1 accumulation), % at 46.1 µM | 120,000 tested, under 10 active | CHO-M1 cells, IP1 accumulation, HTRF TR-FRET ratio; active = well fitted curve in the direction sought with a large enough effect in the signal ratio, not every such curve was filed as active; inconclusive = small, poorly fitted or top-dose-only effect, or a change in a side signal; inactive = no such curve, though single readings can be large or run the other way; the % refers to the signal ratio;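 note: cells stimulated with carbachol in lithium chloride buffer; plate controls were DMSO basal wells for no effect and reference inhibitor wells for full effect; higher means more IMPase inhibition seen as more IP1 and lower FRET ratio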
Target sequence (P97697 whole entry, looked up): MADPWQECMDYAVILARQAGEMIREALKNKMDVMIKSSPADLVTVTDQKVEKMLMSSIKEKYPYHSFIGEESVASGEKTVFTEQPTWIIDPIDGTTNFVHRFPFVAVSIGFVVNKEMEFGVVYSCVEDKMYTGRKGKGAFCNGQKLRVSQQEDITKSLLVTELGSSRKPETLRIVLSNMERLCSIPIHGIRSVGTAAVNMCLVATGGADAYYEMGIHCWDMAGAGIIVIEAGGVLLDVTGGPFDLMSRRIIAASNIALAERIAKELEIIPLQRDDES
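Carbachol-driven Gq signalling in CHO-M1 cells (2000/well) generates IP1. Compounds that block IMPase raise IP1 and so reduce the FRET signal from Eu-anti-IP1 and d2-IP1 after a 10 min room-temperature lysis.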
HPGD block = qHTS Assay for Inhibitors of HPGD (15-Hydroxyprostaglandin Dehydrogenase) | 150,000 compounds, 4.3% hits | 15-hydroxyprostaglandin dehydrogenase [NAD(+)] (Homo sapiens), P15428 | Potency, µM, for inactives: at the top dose activity change, negative = inhibition, actives largely listed as inhibitors | purified HPGD, NADH fluorescence kinetic, PGE2 substrate | AID 894, 2007; note: potency is the fitted concentration of half-maximal effect
Target sequence (P15428 whole entry, looked up): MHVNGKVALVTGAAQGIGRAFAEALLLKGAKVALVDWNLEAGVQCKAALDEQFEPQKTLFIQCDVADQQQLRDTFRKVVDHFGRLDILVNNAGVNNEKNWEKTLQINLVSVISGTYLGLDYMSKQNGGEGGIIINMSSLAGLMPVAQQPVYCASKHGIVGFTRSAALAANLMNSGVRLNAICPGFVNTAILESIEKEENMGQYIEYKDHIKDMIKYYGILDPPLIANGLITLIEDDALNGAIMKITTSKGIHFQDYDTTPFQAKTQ
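20 nM HPGD preincubated 15 min at room temperature with compound in 50 mM Tris-HCl pH 8, 0.01% Tween 20. Started with 1 mM NAD+ and 30 uM prostaglandin E2; NADH fluorescence (360/450 nm) read 5 times over 30-s intervals, last minus first.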
ALDH1A1 inh = qHTS Assay for Inhibitors of Aldehyde Dehydrogenase 1 (ALDH1A1) | Potency, µM (top dose mostly 75.3 µM), for inactives: top-dose activity, negative = inhibition, most hits filed as inhibitors | Purified ALDH1A1, NADH fluorescence, propionaldehyde substrate | 220,000 compounds, 7.3% hits | Aldehyde dehydrogenase 1A1 (Homo sapiens), P00352;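 note: potency is the fitted concentration of half-maximal effect; plate controls were no enzyme wells and a reference inhibitor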
Numbers without * were called inactive; [ ] = another dose, or the depositor's remark. Unless noted, calls come from the whole dose curve; as a rule, active = well fitted inhibition curve with a large enough effect (not every such curve was filed as active); inconclusive = small, poorly fitted or top-dose-only effect, or another doubt; inactive = no such curve, though single readings can be large or run the other way. Unless noted, % is set by controls: 0 for no effect and ±100 for the full control effect.

Results for CCC(=O)NC(=S)Nc1cccc(C(C)=O)c1 ?
IMPase inh: -2; HPGD block: -15%; ALDH1A1 inh: 8%

What do the screens show for `COc1ccccc1N(C)S(=O)(=O)c1ccc(C(=O)NCC(C)C)cc1`?
IMPase inh: 2; HPGD block: 25µM*; ALDH1A1 inh: -1%

Results for Cc1c(C(=O)O)c(O)cc2c1C(=O)c1c(O)c([C@H]3O[C@H](CO)[C@@H](O)[C@H](O)[C@H]3O)c(O)c(O)c1C2=O ?
IMPase inh: inconclusive; HPGD block: 18µM*; ALDH1A1 inh: 11µM*

Results for CCOC(=O)C(C)(C)N(Cc1cccc(C)c1)S(=O)(=O)c1cccc([N+](=O)[O-])c1 ?
IMPase inh: 10; HPGD block: -9%; ALDH1A1 inh: 18µM*

What do the screens show for `CCOc1ccccc1N1C(=O)CC(Sc2n[nH]c(-c3ccccc3)n2)C1=O` (stereo unspecified)?
ALDH1A1 inh: 11µM*

Results for O=C(/C=C/c1c[nH]c2ccccc12)c1ccccc1 ?
HPGD block: 16µM*; ALDH1A1 inh: 3.2µM*

What do the screens show for `O=C(NNC(=S)NC1CCCCC1)c1ccc2c(c1)OCO2`?
IMPase inh: -4; HPGD block: -13%; ALDH1A1 inh: -11%

Results for CC1CN(S(=O)(=O)c2ccc(C(=O)Nc3nnc(-c4ccco4)o3)cc2)CC(C)O1 (stereo unspecified) ?
ALDH1A1 inh: -6%

Results for Cc1cc(-c2ccccc2)n(-c2ccc(C(=O)NC(C)C)cc2)n1 ?
IMPase inh: 3; HPGD block: -8%; ALDH1A1 inh: -2%

How did COc1cccc(C(CC(=O)NCc2ccco2)NS(=O)(=O)c2ccc(C)cc2)c1OC (stereo unspecified) do in these assays?
IMPase inh: -18; HPGD block: -9%; ALDH1A1 inh: 20µM*

How did Cc1ccc(S(=O)(=O)N2CCN(S(=O)(=O)c3ccccc3)C2)cc1 do in these assays?
IMPase inh: 5; HPGD block: 2%; ALDH1A1 inh: -4%

What do the screens show for `O=S(=O)(Nc1ccc(N=Nc2ccc(O)c3ccccc23)cc1)c1ccccc1`?
HPGD block: 32µM*; ALDH1A1 inh: -1%

What do the screens show for `CCOc1ccc(OCCOCCNCCOC)cc1`?
HPGD block: 3%; ALDH1A1 inh: -11%

What do the screens show for `O=C1C2C3C=CC(c4ccccc4)(C2C(=O)N1c1cccc(Cl)c1)C1C(=O)N(c2cccc(Cl)c2)C(=O)C31` (stereo unspecified)?
IMPase inh: 2; HPGD block: -17%; ALDH1A1 inh: inconclusive

Results for O=C(Nc1ccc(S(=O)(=O)N2CCc3ccccc32)cc1)c1ccc2c(c1)OCO2 ?
IMPase inh: -1; HPGD block: -8%; ALDH1A1 inh: 18µM*

How did CCNc1nc(NCC)nc(Oc2ccc(OCC)nn2)n1 do in these assays?
IMPase inh: 9; HPGD block: -7%; ALDH1A1 inh: 10%

Results for O=C(c1cccc(F)c1)N1CCC2(CCN(Cc3ccncc3)CC2)CC1 ?
HPGD block: -3%; ALDH1A1 inh: -4%

What do the screens show for `Nc1nncn1C(=O)CCCOc1ccc(Cl)cc1Cl`?
IMPase inh: 1; HPGD block: inconclusive; ALDH1A1 inh: 5%

How did O=C(c1ccco1)N1CCC2(CCCN(c3cccc(-c4ccccc4)c3)C2)CC1 do in these assays?
HPGD block: -7%; ALDH1A1 inh: 25µM*

Results for Cc1cc(C(=O)COc2ccc(C#N)cc2)c(C)n1-c1ccc2c(c1)OCO2 ?
HPGD block: -4%; ALDH1A1 inh: 5%

Results for CC(C)NC(=O)C1CCN(C2CCN(Cc3ccc4cccc(F)c4n3)CC2)CC1 ?
ALDH1A1 inh: -10%

Results for N#CCC(=O)Nc1sc2c(c1C(N)=O)CCCC2 ?
IMPase inh: 0; HPGD block: -5%; ALDH1A1 inh: inconclusive

What do the screens show for `Cc1cc(C)c2c(=O)n(CC(=O)N3CCC(N4CCCCC4)CC3)sc2n1`?
IMPase inh: 4; HPGD block: 13µM*; ALDH1A1 inh: 13µM*

What do the screens show for `CC(=O)c1c(C)[nH]c(C(=O)CSc2nnc(-c3cccs3)n2Cc2ccccc2)c1C`?
IMPase inh: 11; HPGD block: inconclusive; ALDH1A1 inh: 13µM*

Results for CC(=O)c1ccc(OCCCC(=O)n2nnc3ccccc32)cc1 ?
IMPase inh: 0; HPGD block: 20µM*; ALDH1A1 inh: 10%

How did CCCC(CCC)C(=O)Nc1c[nH]c(=O)[nH]c1=O do in these assays?
IMPase inh: 0; HPGD block: -8%; ALDH1A1 inh: 6%

What do the screens show for `c1cnc(NC2CCCCCC2)nc1`?
IMPase inh: 5; HPGD block: -14%; ALDH1A1 inh: -7%

What do the screens show for `Cc1ccc(N2CCN(C(=S)c3ccc(-c4cccc([N+](=O)[O-])c4)o3)CC2)cc1`?
ALDH1A1 inh: 3.2µM*

How did CC1CCC(C(C)C)C(OC(=O)COC(=O)c2ccc(=O)[nH]c2)C1 (stereo unspecified) do in these assays?
IMPase inh: inconclusive; HPGD block: -11%; ALDH1A1 inh: 5%

How did COc1cc(C=O)ccc1OCCCOc1ccc([N+](=O)[O-])cc1 do in these assays?
HPGD block: -21%; ALDH1A1 inh: inconclusive

What do the screens show for `COC(=O)C1=C(C)NC2=C(C(=O)CCC2)C1c1cccs1` (stereo unspecified)?
IMPase inh: 3; HPGD block: -29%; ALDH1A1 inh: -8%

Results for COc1ccc(CN2CCN(S(=O)(=O)c3ccc(NC(C)=O)cc3)CC2)c(OC)c1OC ?
IMPase inh: 4; ALDH1A1 inh: inconclusive

Results for O=C(C1COc2ccccc2O1)N1CCN(c2ccc(F)cc2)CC1 (stereo unspecified) ?
IMPase inh: 0; HPGD block: -3%; ALDH1A1 inh: 1%

How did C/C=C/c1ccc(OCCOc2cc(C=O)ccc2OC)c(OC)c1 do in these assays?
HPGD block: -16%; ALDH1A1 inh: -11%

What do the screens show for `CC1(C)Cn2c(nc(=O)c3c2NCN(CCc2ccccc2)C3)S1`?
ALDH1A1 inh: -10%

How did CC(=O)Nc1ccc(N2CCOCC2)c(Cl)c1 do in these assays?
ALDH1A1 inh: 4%

How did O=C(c1cnc2ccccn2c1=O)N1CCCc2ccccc21 do in these assays?
IMPase inh: 2; HPGD block: -9%; ALDH1A1 inh: 8.9µM*

Results for Cc1cccc(C)c1NC(=O)COC(=O)c1ccc(N2CCCC2)c([N+](=O)[O-])c1 ?
HPGD block: -24%; ALDH1A1 inh: 9%

How did CCCC(C(=O)NC1CCCC1)N(CCCN1CCOCC1)C(=O)c1snc(C(N)=O)c1N (stereo unspecified) do in these assays?
IMPase inh: -2; HPGD block: -25%; ALDH1A1 inh: inconclusive

How did O=C(CC1(O)C(=O)N(C/C=C/c2ccccc2)c2ccccc21)c1ccccn1 (stereo unspecified) do in these assays?
IMPase inh: 13; ALDH1A1 inh: 0.79µM*

How did O=C(NNC(=S)NC(=O)c1ccccc1[N+](=O)[O-])c1ccccc1 do in these assays?
IMPase inh: 1; HPGD block: -2%; ALDH1A1 inh: -4%

What do the screens show for `COc1cc(C(C)=O)ccc1COc1ccc(C(=O)OCC(N)=O)cc1OC`?
IMPase inh: 2; HPGD block: -20%; ALDH1A1 inh: 9%

What do the screens show for `CCCc1cc(=O)oc2cc(C)cc(OCc3nn[nH]n3)c12`?
IMPase inh: 1; HPGD block: inconclusive; ALDH1A1 inh: inconclusive

What do the screens show for `Cc1ccc(S(=O)(=O)N(C)C)cc1NC(=O)c1cccnc1Oc1ccccc1`?
ALDH1A1 inh: 28µM*

What do the screens show for `CCN(CC)c1ccc(/C=C(\C#N)c2ccccn2)cc1`?
HPGD block: -16%; ALDH1A1 inh: inconclusive
